In PubChem BioAssay AID720555 (National Center for Advancing Translational Sciences (NCATS), 2013) one finds Potency data, which are given here for three compounds.

Molecules are shown by their SMILES. Inconclusive results are not listed. Activity calls are given as the source filed them. The call rests on the fitted dose curve; in most records, active means well fitted inhibition curve with a large enough effect; inconclusive means small, poorly fitted or top-dose-only effect; inactive means no such curve, though single readings can be large or run the other way.

RecQ-like DNA helicase BLM (Homo sapiens), sequence (P54132 whole entry, looked up): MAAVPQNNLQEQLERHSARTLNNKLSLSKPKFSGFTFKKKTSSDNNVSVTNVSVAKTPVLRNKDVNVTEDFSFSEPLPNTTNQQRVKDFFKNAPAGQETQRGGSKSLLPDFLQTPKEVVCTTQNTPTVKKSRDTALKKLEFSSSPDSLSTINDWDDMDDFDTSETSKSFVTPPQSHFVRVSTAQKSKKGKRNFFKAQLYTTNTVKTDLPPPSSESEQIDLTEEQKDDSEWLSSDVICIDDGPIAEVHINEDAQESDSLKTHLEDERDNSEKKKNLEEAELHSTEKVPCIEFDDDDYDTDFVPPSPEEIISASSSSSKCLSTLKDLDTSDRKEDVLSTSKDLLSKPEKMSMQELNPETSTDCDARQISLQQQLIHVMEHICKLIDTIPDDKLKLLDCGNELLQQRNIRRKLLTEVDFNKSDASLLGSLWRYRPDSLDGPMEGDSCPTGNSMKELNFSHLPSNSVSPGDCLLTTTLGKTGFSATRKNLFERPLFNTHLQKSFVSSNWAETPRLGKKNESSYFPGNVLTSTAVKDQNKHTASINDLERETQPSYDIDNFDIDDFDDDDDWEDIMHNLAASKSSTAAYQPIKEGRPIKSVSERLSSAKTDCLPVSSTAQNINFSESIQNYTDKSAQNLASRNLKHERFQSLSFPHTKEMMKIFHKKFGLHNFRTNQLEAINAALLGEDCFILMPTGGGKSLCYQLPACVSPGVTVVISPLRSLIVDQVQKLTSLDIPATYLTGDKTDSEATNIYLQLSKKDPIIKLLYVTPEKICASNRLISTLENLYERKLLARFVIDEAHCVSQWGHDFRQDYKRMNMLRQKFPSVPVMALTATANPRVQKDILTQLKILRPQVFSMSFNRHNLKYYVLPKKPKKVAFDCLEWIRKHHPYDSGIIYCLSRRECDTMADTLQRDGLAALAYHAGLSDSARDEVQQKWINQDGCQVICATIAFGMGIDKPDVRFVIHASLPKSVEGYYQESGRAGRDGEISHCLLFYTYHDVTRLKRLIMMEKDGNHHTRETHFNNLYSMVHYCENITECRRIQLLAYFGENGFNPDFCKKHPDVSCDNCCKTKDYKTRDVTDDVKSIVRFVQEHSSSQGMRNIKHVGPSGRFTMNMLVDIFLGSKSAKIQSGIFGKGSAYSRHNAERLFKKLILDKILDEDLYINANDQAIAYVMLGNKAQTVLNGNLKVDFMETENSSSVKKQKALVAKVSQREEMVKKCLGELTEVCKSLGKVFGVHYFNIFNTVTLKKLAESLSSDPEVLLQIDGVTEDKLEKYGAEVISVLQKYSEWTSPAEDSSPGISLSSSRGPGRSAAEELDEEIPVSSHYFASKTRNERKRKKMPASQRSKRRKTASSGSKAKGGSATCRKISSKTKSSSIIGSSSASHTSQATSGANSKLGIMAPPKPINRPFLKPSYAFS

The assay concerns the target RecQ-like DNA helicase BLM (Homo sapiens) (UniProt P54132). Briefly: qHTS for Inhibitors of Bloom's syndrome helicase (BLM): Helicase DNA unwinding fluorescent orthogonal confirmatory assay for SAR. As to conditions: fluorescence, orthogonal confirmation. The text has this: Human RecQ DNA helicases participate in maintenance of genome stability and DNA repair. While other types of helicases have been explored as targets for drug development, members of the RecQ family have remained less well characterized. Mutations of the Bloom helicase gene have been associated with the rare human genetic disease called Bloom syndrome. […] Moreover, identified inhibitors can be used in cells and animal models to examine the consequences of inhibition on the survival of cancer cells where it has been shown that BLM plays an important role.
A fluorescence-based, biochemical assay in 1536 well format was developed to evaluate inhibition of BLM DNA unwinding activity. This assay was used to screen the MLPCN library. The resulting compounds were subjected to orthogonal and secondary biochemical assays to triage the initial hits, to classify compounds based on mode of action and to derive structure activity relationships (SARs) of candidate effectors. The data herein is the result of the Helicase DNA unwinding fluorescent orthogonal confirmatory assay. This fluorescent-based assay employs a purified BLM enzyme and utilizes gel electrophoresis to monitor the helicase-mediated unwinding of a fluorescently-labeled DNA substrate. For this assay decrease in the single-stranded DNA product band on the gel = inhibition of the BLM helicase activity. Inhibition is the desired outcome for this assay.
NIH Chemical Genomics Center [NCGC]
NIH Molecular Libraries Probe Centers Network [MLPCN]
Assay Submitter (PI): Opher Gileadi, Structural Genomics Consortium, University of Oxford, UK
Unwinding assay for the BLM helicase was carried out in a reaction buffer containing 50 mM Tris-HCl pH 7.5, 50mM NaCl, 2mM MgCl2, 2mM ATP, 1mM DTT, and 0.1 mg/ml BSA. Optimal substrate and enzyme concentrations as well as reaction times were determined experimentally. All reactions were performed at room temperature and terminated by the addition of loading buffer containing 20mM EDTA and 2.5% bromophenol blue. […] Substrate and product bands were quantified using ImageJ. […]
A general note: qHTS replaces the single test concentration by a dilution series.
Regarding `N#Cc1ccc(NC(=O)Nc2nnc(-c3ccncc3)s2)cc1C(F)(F)F`, the Potency was 5620 nM (active).

Regarding `N#Cc1ccc(NC(=O)Nc2nnc(-c3ccncc3)s2)cc1Br`, the Potency was 1120 nM (active). As for `N#Cc1ccc(NC(=O)Nc2nnc(-c3ccncc3)s2)cc1Cl`, the Potency was 1580 nM (active).
